According to PubChem BioAssay (NCATS):
Records with an inconclusive call do not appear. Where a call stands in place of a potency, no number is given. The source made the active and inactive calls. Calls follow the shape of the dose curve; as a rule, active = well fitted curve in the direction sought with a large enough effect; inconclusive = small, poorly fitted or top-dose-only effect, or another doubt; inactive = no such curve, though single readings can be large; an effect the other way counts as inactive or inconclusive.

Assays:
[1] = target: Aldehyde dehydrogenase, mitochondrial (Homo sapiens) (UniProt P05091); assay: qHTS for Inhibitors of the Aldehyde Dehydrogenase Family (ALDH2) Primary screen (AID 2061308); conditions: ALDH2 enzyme inhibition qHTS, 1536-well; series mostly up to 56 µM; also: nearly all actives have a fitted effect of over 55% in size
[2] = target: Retinaldehyde dehydrogenase 3 (Homo sapiens) (UniProt P47895); assay: qHTS for Inhibitors of the Aldehyde Dehydrogenase Family (ALDH1A3) Primary screen (AID 2061315); conditions: ALDH inhibition qHTS; series mostly up to 56 µM

SMILES | Potency [1] | Potency [2]
CC(C)c1nc2c(cnn2C)c(=O)n1N | inactive | inactive
O=C(/C=C/c1ccccc1Br)NCCc1nc2ccccc2[nH]1 | inactive | inactive
Cc1cc2c(s1)c1cnn(Cc3cccc([N+](=O)[O-])c3)c(=O)c1n2C | inactive | inactive
O=C1CCc2cc(S(=O)(=O)Nc3cccc4ccccc34)ccc2N1 | inactive | inactive
CCC(C)C(=O)Oc1cc(C)ccc1C1(COC(=O)C(C)C)CO1 (configuration not stated) | inactive | inactive
Cc1ccc(OCCn2c(CCNC(=O)c3ccccc3F)nc3ccccc32)cc1 | inactive | inactive
COc1ccccc1-c1nc(NCc2ccc(-c3cccnc3)cc2)c2ccccc2n1 | inactive | inactive
Cc1ccc(S(=O)(=O)Nc2ccc(Br)cc2C(=O)Nc2nc(-c3ccccc3)cs2)cc1 | inactive | inactive
Cn1c2cc(B(O)O)sc2c2cnn(Cc3c(F)cccc3F)c(=O)c21 | inactive | inactive
Cc1cc(C)nc(NC(=S)N2CCN(c3nccc4ccsc34)CC2)c1 | inactive | inactive
CC(=O)c1c(C)[nH]c(C(=O)Nc2ccc(OCCCN(C)C)c(S(=O)(=O)Nc3ccc(Br)cc3)c2)c1C | inactive | inactive
O=S(=O)(c1ccc2c(c1)OCCO2)N1C[C@@H]2C[C@H]1CN2S(=O)(=O)c1c(F)cccc1F | inactive | inactive
CCOC(=O)C1CCN(C(=O)C(C)(C)NC(=O)Nc2cccc(C(=O)OC)c2)CC1 | inactive | inactive
CN(C)c1cccc(-c2nccc(N3CCC(C(N)=O)CC3)n2)c1 | inactive | inactive
CCOc1ccc(CCNC(=O)c2cc3sccc3n2CCN2CCN(C)CC2)cc1OCC | inactive | inactive
O=C1CCCC2=C1C(c1[nH]ncc1Cl)N=C(Nc1nc3ccccc3s1)N2 (configuration not stated) | inactive | inactive
O=S(=O)(Nc1nc(-c2ccccc2C(F)(F)F)nc2ccccc12)c1ccc(Br)cc1 | inactive | inactive
O=S(=O)(NC1CCN(S(=O)(=O)c2c(F)cccc2F)C1)c1ccc2c(c1)OCCO2 (configuration not stated) | inactive | inactive
COc1cccc(NC(=S)N2CCN(c3cccc(C(F)(F)F)n3)CC2)n1 | inactive | inactive
COc1cc(O)c(C(CC(=O)N2CCCC(c3nc4ccccc4o3)C2)c2ccc3c(c2)OCO3)c(OC)c1 (configuration not stated) | inactive | inactive
C=C1C(=O)O[C@H]2C1CCC(C)=C1C(=O)C=C(C)[C@@]12O (some centres not stated) | inactive | inactive
O=c1[nH]cnc2c1ncn2[C@H]1CC[C@@H](CO)O1 | inactive | inactive

SMILES | Potency [1] | Potency [2]
COc1ccc(NC(=O)c2cnn3c(C)cc(C)nc23)cc1 | inactive | inactive
Cc1ccccc1C(=O)N1CCc2cc(-c3nc(NC(=O)Cc4ccccc4)sc3C)ccc21 | inactive | inactive
COCC1CCCN(C(=O)CC(c2ccc3c(c2)OCO3)c2c(O)cc(OC)cc2OC)C1 (configuration not stated) | inactive | inactive
Cc1nc(NCc2ccc(-c3ccnc(C(F)(F)F)c3)cc2)c2ccccc2n1 | inactive | inactive
Cc1cnc(-c2ccccc2C(C)C)nc1NCc1ccc(-c2nn[nH]n2)cc1 | inactive | inactive
CCCC1CCN(C(=O)CC(c2ccc3c(c2)OCO3)c2c(O)cc(OC)cc2OC)C1 (configuration not stated) | inactive | inactive
Cc1ccc(S(=O)(=O)Nc2ccc(C(=O)Nc3nc(-c4ccc(Cl)cc4)cs3)cc2)cc1 | inactive | inactive
COc1cc(O)c(C(CC(=O)N2CCCC(C(=O)c3ccccc3)C2)c2ccc3c(c2)OCO3)c(OC)c1 (configuration not stated) | inactive | inactive
C=C1C(=O)OC2C1CCC1(C)C(O)CC=C(C)C21 (configuration not stated) | inactive | inactive
c1ccc(C2Nc3cccc4cccc(c34)N2)cc1 | inactive | inactive
O=C(Nc1ncc(Cc2ccccc2)s1)c1ccc(-c2cccc([N+](=O)[O-])c2)o1 | inactive | inactive
FC(F)(F)c1ccccc1-c1nc(NCc2ccc3c(c2)OCO3)c2ccccc2n1 | inactive | inactive
FC(F)(F)c1cc(-c2ccc(CNc3nc(-c4ccccc4C(F)(F)F)nc4ccccc34)cc2)cc(C(F)(F)F)c1 | inactive | inactive
C=CCNc1oc(-c2ccc(F)cc2)nc1C#N | inactive | inactive
Cc1nc(NC2CCCCC2)c2nc(-c3ccccc3)n(CCCN(C)C)c2n1 | inactive | inactive
O=C(Nc1nc2cc(C(F)(F)F)ccc2s1)c1ccc(-c2cccc([N+](=O)[O-])c2)o1 | inactive | inactive
COCOC1CCC(C(=O)Nc2ccc([S+](=O)([O-])Nc3nccs3)cc2)CC1 (configuration not stated) | inactive | inactive
O=S(=O)(c1ccc2c(c1)OCCO2)C1CCC(S(=O)(=O)c2c(F)cccc2F)CC1 (configuration not stated) | inactive | inactive
O=C(CNC(=O)C1CCCC1)OC(C(=O)Nc1cc(C(F)(F)F)ccc1Cl)c1ccccc1 (configuration not stated) | inactive | inactive
Cn1nnnc1Sc1ncnc2scc(-c3ccccc3[N+](=O)[O-])c12 | inactive | inactive
Clc1ccccc1CSc1nc2ncc(Br)cc2[nH]1 | inactive | inactive
Cn1nnnc1Sc1ncnc2scc(-c3cccc(Cl)c3)c12 | inactive | inactive

SMILES | Potency [1] | Potency [2]
COc1cc(OC)cc(-c2nnc3n2N=C(c2ccccc2OC)CS3)c1 | inactive | inactive
Cc1ccc(-c2csc3ncnc(Sc4nnnn4C)c23)cc1 | inactive | inactive
Cc1cccc(-n2cnc3cc(C(=O)N4CCC(Cc5ccccc5)CC4)ccc32)c1 | inactive | inactive
CC(C)(N)C(=O)Nc1ccc(Cl)cc1C(=O)c1ccc[nH]1 | inactive | inactive
Cc1ccc(C(=O)Nc2ccc(N3CCCCC3)cc2)cc1 | inactive | inactive
Cc1cc2c(s1)c1c(C)nn(Cc3ccccc3F)c(=O)c1n2C | inactive | inactive
Clc1ccc(CSc2nc3ncc(Br)cc3[nH]2)cc1Cl | inactive | inactive
COc1cc(O)c(C(CC(=O)N2CCCC(C)C2)c2ccc(C)cc2)c(OC)c1 (configuration not stated) | inactive | inactive
S=c1[nH]c2ccccc2n1CCc1ccccc1 | inactive | inactive
CC1OC2O[C@H]3[C@@H](OCC(O)[C@H]3O)OC(=O)C34CCC(C)(C)CC3C3=CCC5C6(C)CC(O)C(OC7OC(CO)C(O)C(O)C7O[C@@H]7OC[C@H](OC(=O)CC(C)(O)CC(=O)OC1C(OC1OCC(O)C(O)C1O)C2O)[C@@H](O)[C@H]7O)C(C)(CO)C6CCC5(C)C3(C)CC4 (some centres not stated) | inactive | inactive
Cc1ccc(S(=O)(=O)Nc2cnccc2C(=O)Nc2ccc3ccccc3c2)cc1 | inactive | inactive
CCOc1ccc(CCNC(=O)c2ccc(C3(C(F)(F)F)N=N3)cc2)cc1OCC | inactive | inactive
O=S(=O)(Nc1cccc2cccnc12)c1ccccc1 | inactive | inactive
CCc1nn2c(=O)cc(N3C(C)CNCC3C)nc2s1 (configuration not stated) | inactive | inactive
COc1ccc(NS(=O)(=O)c2ccc3c(c2)CCC(=O)N3)cc1 | inactive | inactive
c1cncc(-c2ccc(CNc3nc(N4CCOCC4)nc4ccccc34)cc2)c1 | inactive | inactive
CC(C)(C)c1ccc(-c2nc(SCCCOc3ccccc3)n3[nH]c(=O)cc3n2)cc1 | inactive | inactive
COc1ccc(C2Nc3ccccc3C(=O)N2Cc2ccco2)cc1COc1c(C)cccc1C (configuration not stated) | inactive | inactive
O=C(Nc1ncc(Cc2cccc(C(F)(F)F)c2)s1)c1ccc(-c2cccc([N+](=O)[O-])c2)o1 | inactive | inactive
O=C(Nc1nnc(-c2ccco2)o1)c1ccc(Cl)c(Cl)c1 | inactive | inactive
NC(=O)c1ccc(O)c2ncccc12 | inactive | inactive
CC(C)(C)OC(=O)CC(=O)NNC(=O)c1nc2ccccc2[nH]1 | inactive | inactive

SMILES | Potency [1] | Potency [2]
CN(C)c1oc(-c2cccc3ccccc23)nc1C#N | inactive | inactive
O=C(Nc1ncc(-c2ccccc2)s1)c1ccc(-c2cccc([N+](=O)[O-])c2)o1 | inactive | inactive
Cc1sc(NC(=O)Cc2ccc3c(c2)OCO3)nc1-c1ccc2c(c1)CCN2C(=O)c1ccccc1Cl | inactive | inactive
CC(C)(C)C1CCC(C(=O)Nc2ccc(S(=O)(=O)Nc3nccs3)cc2)CC1 (configuration not stated) | inactive | inactive
Cc1csc(CNc2ncnc3ccc(-c4ccccc4Cl)cc23)c1 | inactive | inactive
O=C(O)c1ccc2c(c1)C(=O)N([C@]1(C(=O)O)CC1c1ccccc1)C2=O (some centres not stated) | inactive | inactive
COc1cccc(CNc2ccc([S+](=O)([O-])Nc3ccccc3)cc2)c1Cl | inactive | inactive
COc1ccccc1-c1nc2ccccc2s1 | inactive | inactive
N/C(=N\c1nnc(-c2ccncc2)s1)Nc1ccc(F)c(C(F)(F)F)c1 | inactive | inactive
Cc1cccc(-n2cnc3cc(C(=O)N4CCN(C)CC4)ccc32)c1 | inactive | inactive
COc1ccccc1-c1nnc2n1N=C(c1c(OC)cccc1OC)CS2 | inactive | inactive
CCCn1c(C)nc2c(NCCN(C)C)nc(C)nc21 | inactive | inactive
Cc1nc(NCCO)c2nc(-c3ccccc3)n(CCN(C)C)c2n1 | inactive | inactive
O=C(NC(c1ccco1)c1cc(Cl)c2cccnc2c1O)c1ccccc1 (configuration not stated) | inactive | inactive
Cc1ccc(S(=O)(=O)Nc2cnccc2C(=O)Nc2ccccc2)cc1 | inactive | inactive
O=C(Nc1ccc(-c2nc3ccccc3[nH]2)cc1)c1ccc2sccc2c1 | inactive | inactive
O=C(Nc1ccc(Br)cc1)Nc1nnc(-c2ccncc2)s1 | inactive | inactive
O=C(/C=C/c1ccc(F)cc1)Nc1cccc([S+](=O)([O-])Nc2ccccc2F)c1 | inactive | inactive
Clc1ccccc1-c1nc(NCc2ccc(-c3cccnc3)cc2)c2ccccc2n1 | inactive | inactive
CCCC1CCC(C(=O)Nc2ccc(S(=O)(=O)Nc3nccs3)cc2)CC1 (configuration not stated) | inactive | inactive
